Common to all, as to assay: Primary qHTS to identify gynecologic anti-cancer compounds using libraries of approved drugs and bioactive compounds (AID 1345084); further: nearly all actives have a fitted effect of over 55% in size
Holding throughout (conditions): Gynecologic cancer cell panel viability, ATPlite luminescence, 48 h; series mostly up to 57.5 µM

For experiment [1], the system named is SKOV3. Put shortly:
(§1)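 In this quantitative HTS, cell killing is estimated from loss of ATP-dependent luciferase light. Cells see five compound concentrations over a 48 h exposure.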

In experiment [2] the test system is PA-1. Put shortly:
as §1

In experiment [3] the test system is Tov-21-G. The gist of the method: as §1
Experiment [4] relates to Tov112D. Put shortly:
as §1

Each structure is given as a SMILES string. Inconclusive results are not listed. Values without a mark were called inactive. Calls of active or inactive are those of the source. The call rests on the fitted dose curve; in most records, active means well fitted cell-killing curve with a large enough effect; inconclusive means small, poorly fitted or top-dose-only effect, or effect the other way; inactive means flat fitted curve, though single readings scatter.
On the % scale 0 is the no-effect control and ±100 the full control effect; potency means the concentration at half of the fitted maximal effect.

On to `CC(=O)Nc1cccc2c1c(Sc1ccc(Cl)cc1)c(C)n2CC(=O)O`, for which the Potency entry in experiment [1] is “inactive”.
As for `O=C(/C=C/c1ccc(O)cc1)OC[C@H]1O[C@H](O[C@@]2(CO)O[C@@H](CO)[C@H](O)[C@H]2O)[C@H](O)[C@@H](O)[C@@H]1O`, the Potency entry in experiment [2], in experiment [3] and in experiment [4] was “inactive” in each case.
As to `COc1cc(C2CC(=O)Nc3c2cc(Br)c2ccccc32)cc(OC)c1OC` (stereo not given), the Potency entry in experiment [2], in experiment [3] and in experiment [4] was “inactive” each time.
As for `C=C1C(OC(C)=O)[C@@]23CCC4[C@](C)(C(=O)O)CCC[C@@]4(C)[C@]2(O)CC[C@H]1C3` (stereo not given in full), the Potency entry in experiment [2], in experiment [3] and in experiment [4] was “inactive” in each case.
`Cc1c(-c2ccc3c(c2)OCO3)oc2ccc(C(O)C(C)O)cc12` (stereo not given): the Potency entry in experiment [2] and in experiment [4] was “inactive” throughout.
Take `C=CCc1ccc(O[C@@H]2O[C@H](CO)[C@@H](O)[C@H](O)[C@H]2O)c(O[C@@H]2O[C@H](CO)[C@@H](O)[C@H](O)[C@H]2O)c1`: the Potency entry in experiment [2], in experiment [3] and in experiment [4] was “inactive” throughout.
For `CC1OC(O[C@@H]2[C@H](O)[C@@H](OC3OC(CO)C(O)C(O)C3O)[C@H](OC(=O)[C@]34CCC(C)(C)C[C@H]3C3=CCC5[C@@]6(C)CC[C@H](O[C@@H]7O[C@H](C(=O)O)[C@@H](O)[C@H](O[C@@H]8OC[C@@H](O)[C@H](O)[C@H]8O)[C@H]7O[C@@H]7O[C@H](CO)[C@H](O)[C@H](O)[C@H]7O)[C@@](C)(C=O)C6CC[C@@]5(C)[C@]3(C)C[C@H]4O)O[C@@H]2C)C(O)C(O)C1OC1OCC(O)C(O)C1O` (stereo not given in full), the results for the activity change, negative = cytotoxicity in experiment [2], in experiment [3] and in experiment [4] were 8.3% [at 6.55 µM], -1.56% [at 6.55 µM] and 1.65% [at 6.55 µM], respectively.
As for `Cc1ccc(COC(=O)N2CC[C@@H](CNc3ncccn3)[C@@H](F)C2)cc1`, the Potency result in experiment [2], in experiment [3] and in experiment [4] was “inactive” each time.
Regarding `C/C=C(\C)C1C(C)=CC2CCC(OS(=O)(=O)O)C(C)C2C1/C=C/C=C/C(=O)O` (stereo not given), the Potency result in experiment [2], in experiment [3] and in experiment [4] was “inactive” throughout.
Take `C/C=C/C=C/C=C/C(=O)O[C@@H]1[C@@H](OC)C2=C(C(=O)N(C(CCC(=O)O)C(=O)O)C2)[C@@]2(C)CCCC(C)(C)[C@H]12` (stereo not given in full): the Potency result in experiment [2], in experiment [3] and in experiment [4] was “inactive” in each case.
Consider `CCCCC(=O)N1c2ccccc2NC2=C(C(=O)CCC2)C1c1ccccc1Cl` (stereo not given), for which the Potency result in experiment [2], in experiment [3] and in experiment [4] was “inactive” each time.
In the case of `CCCCNc1nc(N)c2[nH]c(=O)n(Cc3ccc(OCCN(C)C)nc3)c2n1`, the Potency result in experiment [2], in experiment [3] and in experiment [4] was “inactive” in each case.
For `c1ccc2c(Nc3nnc(-c4ccncc4)s3)cccc2c1`, the Potency result in experiment [2] and in experiment [4] was “inactive” each time.
Turning to `C=C1C2CCC3C(CCC4[C@@]3(C)CCC[C@@]4(C)C(=O)O)(C2)[C@@H]1OC(=O)/C(C)=C\C` (stereo not given in full), in experiment [1], the Potency result was “inactive”.
Consider `Cc1cc(C(=O)N2Cc3cnn(C)c3Nc3ccccc32)ccc1CNC(=O)N1CCN(Cc2cc(O)cc(O)c2)CC1`, for which the Potency entry in experiment [2], in experiment [3] and in experiment [4] was “inactive” each time.
Turning to `COCCN1CCC(C(=O)NO)(S(=O)(=O)c2ccc(Oc3ccc(OC(F)(F)F)cc3)cc2)CC1`, the Potency entry in experiment [2], in experiment [3] and in experiment [4] was “inactive” in each case.
With `COc1cccc(OC)c1-c1cc(C(=O)N[C@@H](CC(C)C)C(=O)O)nn1-c1ccnc2cc(Cl)ccc12`, the Potency result in experiment [2], in experiment [3] and in experiment [4] was “inactive” in each case.
Turning to `O=C(O)/C=C/c1ccc(O[C@@H]2O[C@H](CO)[C@@H](O)[C@H](O)[C@H]2O)cc1`, the Potency entry in experiment [2], in experiment [3] and in experiment [4] was “inactive” each time.
With `COc1cc(Nc2ccc([N+](=O)[O-])cc2C(=O)O)cc2ccccc12`, the Potency entry in experiment [2], in experiment [3] and in experiment [4] was “inactive” in each case.
For `OCC1OC(Oc2cc(O)cc(/C=C/c3ccc(OC4OC(CO)C(O)C(O)C4O)cc3O)c2)C(O)C(O)C1O` (stereo not given), the Potency result in experiment [2], in experiment [3] and in experiment [4] was “inactive” throughout.
Consider `COC(=O)C1=CO[C@@H](O[C@@H]2O[C@H](CO)[C@@H](O)[C@H](O)[C@H]2O)[C@H]2[C@@H]1[C@H](O)C[C@]2(C)O`, for which the Potency result in experiment [2], in experiment [3] and in experiment [4] was “inactive” throughout.
Take `COc1ccccc1N1CCN(CCCCNC(=O)c2ccc(-c3cscn3)cc2)CC1`: the Potency result in experiment [2], in experiment [3] and in experiment [4] was “inactive” each time.
With `CCC12CCCN3CCc4c(n(c5ccccc45)C(O)C1)C32` (stereo not given), the Potency entry in experiment [2], in experiment [3] and in experiment [4] was “inactive” throughout.
As for `Cc1c(Cc2ccc3ccccc3n2)c2cc(F)ccc2n1CC(=O)O`, the Potency entry in experiment [2], in experiment [3] and in experiment [4] was “inactive” each time.
Take `COc1ccc(OC)c(C2C(C#N)=C(N)Oc3n[nH]c(-c4ccc5ccccc5c4)c32)c1` (stereo not given): the Potency entry in experiment [2], in experiment [3] and in experiment [4] was “inactive” throughout.
Consider `COc1cc(C(=O)OC[C@H]2O[C@@H](OC(C)(C)C(=O)O)[C@H](O)[C@@H](O)[C@@H]2O)cc(OC)c1O`, for which the Potency result in experiment [2], in experiment [3] and in experiment [4] was “inactive” in each case.
Take `C[C@@H]1C(=O)O[C@H](C)[C@H]1C[C@@H](O)[C@](C)(O)[C@H]1CC[C@@]2(O)C3=CC(=O)[C@@H]4C[C@@H](O)[C@@H](O)C[C@]4(C)C3CC[C@]12C` (stereo not given in full): the Potency entry in experiment [1], in experiment [3] and in experiment [4] was “inactive” throughout.
For `CC1=C2CC(C)(C)CC2C(O)C2=C(C1)C(=O)OC2O` (stereo not given), the Potency entry in experiment [1], in experiment [3] and in experiment [4] was “inactive” in each case.
With `CC1=C2CC3C(CCC3(C)O)C(C)(O)CC2OC1=O` (stereo not given), the Potency entry in experiment [1], in experiment [3] and in experiment [4] was “inactive” each time.
Take `COc1ccc2c(c1)C=C1Cn3c-2c(C2CCCCC2)c2ccc(cc23)C(=O)NS(=O)(=O)N(C)CCOCCN(C)C1=O`: the Potency result in experiment [3] and in experiment [4] was “inactive” throughout.
Take `O=C(/C=C/c1ccc(O)c(O)c1)O[C@H]1[C@H](OC2CCCCC2O)O[C@H](CO)[C@@H](O)[C@@H]1O` (stereo not given in full): the Potency entry in experiment [3] and in experiment [4] was “inactive” each time.
With `O=C(O)CCc1cc2ccoc2cc1O[C@@H]1O[C@H](CO)[C@@H](O)[C@H](O)[C@H]1O`, the Potency result in experiment [1], in experiment [3] and in experiment [4] was “inactive” throughout.
As to `O=C(CCCCC1CCCCC1)N1CCC(c2cnc[nH]2)CC1`, the Potency result in experiment [3] and in experiment [4] was “inactive” each time.
`O=C(O[C@@H]1O[C@H](CO)[C@@H](O)[C@H](O)[C@H]1O)c1ccccc1`: the Potency entry in experiment [1], in experiment [3] and in experiment [4] was “inactive” throughout.
As to `Cc1onc(-c2ccccc2Cl)c1C(=O)N(C)c1ccc(Cl)cc1`, the Potency result in experiment [1], in experiment [3] and in experiment [4] was “inactive” throughout.
Consider `COc1cc(/C=C/CO[C@@H]2O[C@H](CO)[C@@H](O)[C@H](O)[C@H]2O)cc(OC)c1O[C@@H]1O[C@H](CO)[C@@H](O)[C@H](O)[C@H]1O`, for which the Potency result in experiment [1], in experiment [3] and in experiment [4] was “inactive” in each case.
`CNc1nc(C)nc(N[C@H]2CCC[C@@H](C(=O)NCc3ccc(C#N)cc3C(F)(F)F)C2)n1`: the Potency entry in experiment [1], in experiment [3] and in experiment [4] was “inactive” each time.
Consider `CC1CCC2C(C(=O)O)=CC3(O)CC(C)(C)CC123` (stereo not given), for which the Potency entry in experiment [1], in experiment [3] and in experiment [4] was “inactive” in each case.
Consider `NC1(c2ccc(NC(=O)c3ccnc(-c4cc(C(=O)O)ccn4)c3)cc2)CC1`, for which the Potency result in experiment [1], in experiment [3] and in experiment [4] was “inactive” in each case.
With `CC1(CO)CC(O)C2(C)CCC3(C)C(=CCC4C5(C=O)CCC(OC6OC(C(=O)O)C(O)C(O)C6OC6OC(C(=O)O)C(O)C(O)C6O)C(C)(C)C5CCC43C)C2C1` (stereo not given), the activity change, negative = cytotoxicity was 10.3% [at 11.6 µM] in experiment [3] and 20.1% [at 11.6 µM] in experiment [4].
Turning to `Cc1ccc(-n2nc(C(C)(C)C)cc2NC(=O)Nc2cc(COc3cccnc3)[nH]n2)cc1`, the Potency entry in experiment [1], in experiment [3] and in experiment [4] was “inactive” in each case.
Take `CC(C)=CCC[C@](C)(O[C@@H]1O[C@H](CO[C@@H]2O[C@@H](CO)[C@H](O)[C@H]2O)[C@@H](O)[C@H](O)[C@H]1O)[C@H]1CC[C@]2(C)[C@@H]1[C@H](O)C[C@@H]1[C@@]3(C)CC[C@H](O[C@@H]4O[C@H](CO)[C@@H](O)[C@H](O)[C@H]4O[C@@H]4O[C@H](CO)[C@@H](O)[C@H](O)[C@H]4O)C(C)(C)[C@@H]3CC[C@]12C`: the Potency entry in experiment [1], in experiment [3] and in experiment [4] was “inactive” each time.
In the case of `COc1ccc(-c2ccn(CC[C@](C)(C(=O)NO)S(C)(=O)=O)c(=O)c2)c(F)c1`, the Potency in experiment [3] is 25.1 µM (active).
Regarding `COC(=O)C1=COC(OC2OC(CO)C(O)C(O)C2O)C2C(C)CC(=O)C12O` (stereo not given), the Potency result in experiment [1], in experiment [3] and in experiment [4] was “inactive” each time.
`Fc1ccccc1-c1nc2ccn(Cc3ccc(-c4ccc(C(F)(F)F)cc4C(F)(F)F)nn3)cc-2n1`: the Potency entry in experiment [3] and in experiment [4] was “inactive” in each case.
As for `COc1ccc2c(c1)N1C(=O)C[C@@]34C=CC[N@+]5([O-])CC[C@H]2[C@H](CC3)[C@@]145`, the Potency entry in experiment [1], in experiment [3] and in experiment [4] was “inactive” each time.
Consider `N#Cc1ccc(C2CCCc3cncn32)cc1` (stereo not given), for which the Potency result in experiment [1] was “inactive”.
On to `CC(=O)OC1CC2(C)C(CCC(C)C23Cc2c(O)cc4c(c2O3)CNC4=O)C(C)(C)C1O` (stereo not given), for which the Potency entry in experiment [1], in experiment [3] and in experiment [4] was “inactive” each time.
Turning to `COC(=O)C1=CO[C@@H](O[C@@H]2O[C@H](CO)[C@@H](O)[C@H](O)[C@H]2O)[C@H]2[C@@H]1C=C[C@]21C=C([C@H](C)OC(=O)/C=C/c2ccc(O[C@@H]3O[C@H](CO)[C@@H](O)[C@H](O)[C@H]3O)cc2)C(=O)O1`, the Potency result in experiment [1], in experiment [3] and in experiment [4] was “inactive” each time.
On to `C[C@@H]1CC[C@]2(C(=O)O)CC[C@]3(C)C(=CCC4[C@@]5(C)C[C@@H](O)[C@@H](O)C(C)(C)C5CC[C@]43C)C2[C@]1(C)O` (stereo not given in full), for which the Potency result in experiment [3] and in experiment [4] was “inactive” throughout.
Regarding `CC1(C)CC[C@]2(C(=O)O)CC[C@]3(C)C(=CCC4[C@@]5(C)CC[C@H](O)C(C)(C)C5CC[C@]43C)C2C1` (stereo not given in full), the Potency result in experiment [1], in experiment [3] and in experiment [4] was “inactive” each time.
Consider `NC[C@@H]1O[C@@H](O[C@@H]2[C@@H](O[C@@H]3O[C@H](CO)[C@@H](O)[C@H]3O)[C@H](O)[C@@H](N)C[C@H]2N)[C@@H](N)[C@H](O)[C@H]1O`, for which the activity change, negative = cytotoxicity in experiment [1] was 2.15% [at 11.6 µM]; in experiment [3], -2.07% [at 11.6 µM]; in experiment [4], -1.83% [at 11.6 µM].

Source of the values: PubChem BioAssay (NCATS).
